Bioassay records (PubChem BioAssay)
A selection: hits, their analogues and other compounds. The true share with any hit is near 6.2%.
MARV entry inh: blocks Marburg virus binding to or entry into cells | 300,000 tested, 1.8% active | Marburg virus pseudotyped entry inhibition, cell reporter | Potency, µM (highest dose often 37.8 µM), for inactives: top-dose activity change, negative = inhibition, actives largely listed as inhibitors | AID 540276; calls by dose curve; tested in HEK293 cells; further: potency means the concentration at half of the fitted maximal effect
FMDV inh: antivirals against foot and mouth disease virus; FMDV antiviral cell-based qHTS; Potency, µM (top dose mostly 57.9 µM), inactives show at the highest dose activity change, negative = inhibition, most hits filed as inhibitors; 410,000 tested, 1.2% active; AID 1159524; calls by dose curve; tested in HEK293T cells; further: read-out not given here; potency means the concentration at half of the fitted maximal effect; nearly all actives have a fitted effect of over 45% in size
LASV entry inh: Lassa virus entry inhibition; 300,000 tested, 1.2% active; Lassa virus pseudotype entry inhibition, cell reporter; Potency, µM (highest dose often 37.9 µM), inactives show at the highest dose activity change, negative = inhibition, hits mostly inhibitors; AID 540256; calls by dose curve; tested in HEK293 cells; further: potency means the concentration at half of the fitted maximal effect; nearly all actives have a fitted effect of over 50% in size
HCMV antiviral: inhibitors of human cytomegalovirus | HFF cells, HCMV-luciferase reporter, 72 h; active compounds read low | activity change, negative = inhibition, % at 57.5 µM | 410,000 tested, 4.5% active | AID 1259415; in the data active means activity change below about -60%; inconclusive means no clear call, values can overlap the other calls; inactive means above about -39%
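Two-dose cell screen: HFF monolayers treated with compounds and infected with luciferase-expressing HCMV at 1 PFU/cell, 72 h at 37C, then lysed for luciferase measurement.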
* marks the source's active call; other numbers are inactive results; u = inconclusive; x = no result shown; [ ] = another dose, or the depositor's remark. On the % scale 0 is the no-effect control and ±100 the full control effect.

SMILES | MARV entry inh | FMDV inh | LASV entry inh | HCMV antiviral
CCOC(=O)c1c2c([nH]c(=S)c1C#N)CCCC2 | 2% | -14% | u | -4
CCSc1ccccc1C(=O)N1CCN(c2ccccc2F)CC1 | -21% | 4% | 3% | -103*
Cc1cc(C)n2nc(C(=O)OCC(=O)NC(=O)c3ccccc3)nc2n1 | 0%[46.1 µM] | -13% | -10% | -5
Cc1ccc2c(c1)nc(-n1nc(C)cc1C)c1nnnn12 | x | 1% | x | -38
COc1cccc(NC(=O)CN2C(=O)NC(C)(c3ccc(C)cc3)C2=O)c1 (configuration not stated) | 11%[46.1 µM] | -15% | -5% | 3
CC[n+]1c(/C=C/Nc2ccccc2)oc2ccc(OC)cc21 | u | -2% | -12% | -33
COc1cc2sc3ccc(-c4ccc(CN5CCOCC5)cc4)cc3c(=O)c2cc1OC | x | 32µM* | x | u
COC1(OC)C=CC(=O)C=C1NC(=O)c1ccccc1OC(C)=O | x | u | x | -78*
O=C(COC(=O)/C=C/c1ccc(F)cc1)NCc1ccc2c(c1)OCO2 | 9%[46.1 µM] | -8% | 25%[46.1 µM] | u
COc1ccc(Cl)cc1N1C(=O)/C(=C/c2sccc2C)N=C1SCC(=O)NC1CC1 | 10µM* | -11% | u | 52
CC(=O)NN1C(=O)/C(=C\c2ccc(Br)o2)SC1=S | -5% | u | 6% | 59
Cc1ccc(CNC(=O)c2c[nH]c3ccc(S(=O)(=O)N4CCOCC4)cc3c2=O)cc1 | x | -8% | u | -12
O=C(Cn1ncc2c3ccccc3n(Cc3ccc(F)cc3)c2c1=O)NCCCN1CCCCC1 | 9%[46.1 µM] | 0% | 9%[46.1 µM] | -6
CN1CCN(c2ccccc2NC(=O)c2ccc(-c3ccc(Cl)c(Cl)c3)o2)CC1 | u | -3% | u | 5
CCn1cc(CN(C)C(=O)CSc2nc(-c3ccco3)cc(C(F)(F)F)n2)c(C)n1 | u | 20µM* | -24% | -23
CC1(C)O[C@H]2[C@@H](O1)[C@@H](C(=O)Nc1cc(F)ccc1F)O[C@@H]1OC(C)(C)O[C@@H]12 | 12%[46.1 µM] | 19% | 2%[46.1 µM] | -89*
COc1ccc(C2C=C(C34CC5CC(CC(C5)C3)C4)NC(=S)N2)cc1 (configuration not stated) | 15µM* | -17% | u | -22
Cc1ccc(S(=O)(=O)c2nc(-c3ccc(F)cc3)oc2N2CCN(c3ccccc3)CC2)cc1 | -3%[46.1 µM] | 12% | -29%[46.1 µM] | 0
Cc1ccc(-c2cc3ccccc3nc2N2CCOCC2)cc1 | 19%[46.1 µM] | -19% | 19%[46.1 µM] | -29
COc1ccc(CCC(=O)N2c3ccccc3N=C(c3ccc(C(F)(F)F)cc3)C2C(=O)NC(C)(C)C)cc1 (configuration not stated) | x | 8% | x | -19
CC(=O)Nc1ccccc1OCC(=O)c1cc(C)n(Cc2cccs2)c1C | u | u | -30% | -94*
CN1C(=O)C(CC(=O)Nc2ccccc2F)N(NC(=O)c2ccc(Br)cc2)C1=S (configuration not stated) | 13µM* | 12% | -15%[46.1 µM] | 0
CCOc1c2ccc(C(=O)NCc3ccc(C(F)(F)F)cc3C(F)(F)F)cc2nn1C | x | -25% | x | -19
Cc1cc(NO)c(C(C)C)cc1N=O | -27% | 22µM* | 15% | -65*
CCCCCCn1c(=O)c(C(=O)Nc2ncccc2O)c(O)c2ccccc21 | x | -18% | x | -73*
SMILES | MARV entry inh | FMDV inh | LASV entry inh | HCMV antiviral
CC(=O)c1c(C(C)=O)c(C)n(-c2cccc([N+](=O)[O-])c2)c1C | 32% | -14% | 20% | -15
COc1ccccc1/C=C(/C(=O)OCC(=O)Nc1ccccc1C)c1ccccc1 | 0% | u | u | -62*
CCOC(=O)c1cc([N+](=O)[O-])cc([N+](=O)[O-])c1Sc1ncnc2nc[nH]c12 | u | 22µM* | 1.4µM* | 15
COc1ccc(NC(=O)CCn2c(=O)c3cccn3c3cccnc32)cc1Cl | x | -7% | 14%[46.1 µM] | -21
CCOCCCNC(=O)C1CCN(S(=O)(=O)c2c(C)noc2/C=C\c2ccc(OC)cc2)CC1 | -14% | 5% | 1% | 13
COc1ccc(NC(=O)Cc2cccs2)cc1S(=O)(=O)N1CCCCC1 | -24% | 21% | 1µM* | -6
COc1cccc(-c2cc(C(=O)N3CCN(Cc4ccccc4)CC3)no2)c1 | 7% | 14% | -3% | 23
O=C(CN(Cc1ccccc1F)C(=O)c1csnn1)NCc1ccc2c(c1)OCO2 | -8%[46.1 µM] | -5% | 2.8µM* | -16
O=C(Nc1cccc(C(F)(F)F)c1)n1cc(-c2ccccn2)c(N2CCOCC2)n1 | 7%[46.1 µM] | -20% | -14% | -64*
CCN(CC)CC(O)CN1c2ccccc2Sc2ccccc21 (configuration not stated) | 3.2µM* | -10% | u | x
NNc1nc(-c2ccccc2)c2ccccc2n1 | -25%[46.1 µM] | -10% | u | -32
CCCCn1cnc2c(SCc3ccc([N+](=O)[O-])cc3)nc(N)nc21 | -9% | -14% | -24% | -21
COC(=O)c1cn[nH]c1NC(=S)Nc1ccc(C)cc1Cl | u | u | 7.3µM* | 13
O=C(NN=C1CCCC1)c1[nH]c2ccc(Cl)cc2c1-c1ccccc1 | u | -10% | u | -92*
C=CCn1c(=NC(=O)c2ccc(S(=O)(=O)N3CCc4ccccc4C3)cc2)sc2cc(S(N)(=O)=O)ccc21 | u | 1% | u | -65*
COc1ccccc1NC(=O)CC(c1ccc(OC(C)C)cc1)c1ccccc1OC (configuration not stated) | u | -17% | -25% | u
Cc1nc(-c2ccncc2)sc1C(=O)Nc1ccc(Br)cc1 | u | -8% | 3%[46.1 µM] | -72*
Cc1cccc(NC(=O)c2ccc3c(c2)OCCO3)c1 | 7.9µM* | -37% | u | 18
O=C(NCc1ccccn1)[C@@H]1C[C@H]1[C@@H](NP(=O)(c1ccccc1)c1ccccc1)c1ccccc1 | -16% | 11% | 6.5µM* | -13
CN(C)C=NC(=O)c1cc(C(=O)c2ccc(Cl)cc2)c[nH]1 | 28%[46.1 µM] | 23% | -2% | -63*
CCSc1nnc2c(n1)OC(c1ccc(OC)cc1OC)N(C(C)=O)c1ccccc1-2 (configuration not stated) | -7%[46.1 µM] | 6% | -27%[46.1 µM] | -63*
COc1ccccc1-c1nnc(C2CCN(C(=O)c3cccc(Cl)c3)CC2)o1 | -23%[46.1 µM] | -12% | -19%[46.1 µM] | -92*
O=C(COc1ccccc1Cl)Nc1cc(NC(=O)COc2ccccc2Cl)cc(C(=O)O)c1 | u | 38% | 8.9µM* | 11
CC(=O)c1cnc2nc(SCc3cccc(C)c3)nn2c1C | x | 26% | x | 20
O=C1NCCCC1(c1ccccc1)c1ccccc1 | x | -2% | x | 13
CC1CCN(Cc2cnc(Cl)s2)CC1 | u | -8% | 9% | 10
C/C(=N\N=C1\NC(=O)C(CC(=O)Nc2ccc(Cl)cc2)S1)c1ccco1 (configuration not stated) | 11%[46.1 µM] | -27% | -27% | 1
CCC1CCCCN1S(=O)(=O)c1ccc(NC(=O)c2nc(S(C)(=O)=O)ncc2Cl)cc1 (configuration not stated) | 8.9µM* | 32µM* | u | -113*
Cc1cc(NC(=O)c2ccc3c(c2)OCO3)ccc1NC(=O)c1ccccc1 | u | 7.9e-05µM* | 8%[46.1 µM] | 20
